Source: the supplement of paper PMC10849652
Targets with a hit are over-represented here; the source holds about 8,800 in all. About 0.5% of all pairs of compound and target were hits. Values without a mark were called inactive.

Legend:
Assay in all cases: log2 fold change, soluble protein after heating vs DMSO (PISA); higher = thermal stabilisation; K562 lysate, 10 uM; active = over 0.2 and 3.5 SD of the protein, either way, in both replicates (recomputed)
vemurafenib = compound: CCCS(=O)(=O)Nc1ccc(F)c(C(=O)c2c[nH]c3ncc(-c4ccc(Cl)cc4)cc23)c1F [vemurafenib]
Outline: (§1)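 Quantification was by TMTpro 16plex LC-MS/MS with equalised channel sums, applied to the supernatant after 21,000xg for 90 min. Samples were crude K562 extract at 1 mg/mL protein in PBS pH 7.4 with 1 mM MgCl2, treated with 10 μM compound for 30 min, heated for 3 min across 48°C-58°C, pooled and brought to 0.5% NP-40 at 4°C. Values are log-two fold changes in thermal stability relative to solvent controls, from duplicates.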

[1] = compound: CCCS(=O)(=O)Nc1ccc(F)c(C(=O)c2c[nH]c3ncc(Cl)cc23)c1F
Outline: as §1

barasertib = compound: CCN(CCCOc1ccc2c(Nc3cc(CC(=O)Nc4cccc(F)c4)[nH]n3)ncnc2c1)CCOP(=O)(O)O [barasertib]
Outline: as §1

[2] = compound: CC[C@@H]1C(=O)N(C)c2cnc(Nc3ccc(C(=O)NC4CCN(C)CC4)cc3OC)nc2N1C1CCCC1
Outline: as §1

volasertib = compound: CC[C@@H]1C(=O)N(C)c2cnc(Nc3ccc(C(=O)N[C@H]4CC[C@H](N5CCN(CC6CC6)CC5)CC4)cc3OC)nc2N1C(C)C [volasertib]
Outline: as §1

[3] = compound: CCn1c(C(=O)N(C2CC2)C2CC2)cc2c3c(ncn3C)c(Nc3cc(C)n(C)n3)nc21
Outline: as §1

[4] = compound: CCn1cc(-c2ccnc3[nH]c(-c4cccc(CN(C)C)c4)cc23)c(-c2ccc(NC(=O)N(C)C)cc2)n1
Outline: as §1

[5] = compound: CN1CCC(CNc2ccc3ncc(-c4cccc(OC(F)(F)F)c4)n3n2)CC1
Outline: as §1

saracatinib = compound: CN1CCN(CCOc2cc(OC3CCOCC3)c3c(Nc4c(Cl)ccc5c4OCO5)ncnc3c2)CC1 [saracatinib]
Outline: as §1

sotrastaurin = compound: CN1CCN(c2nc(C3=C(c4c[nH]c5ccccc45)C(=O)NC3=O)c3ccccc3n2)CC1 [sotrastaurin]
Outline: as §1

alvocidib = compound: CN1CC[C@H](c2c(O)cc(O)c3c(=O)cc(-c4ccccc4Cl)oc23)[C@H](O)C1 [alvocidib]
Outline: as §1

Tubastatin A = compound: CN1CCc2c(c3ccccc3n2Cc2ccc(C(=O)NO)cc2)C1 [Tubastatin A]
Outline: as §1

[6] = compound: CNC(=O)C1=CC=CC=C1NC2=NC(=NC=C2Cl)NC3=C(C=C(C=C3)N4CCOCC4)OC
Outline: as §1

defactinib = compound: CNC(=O)c1ccc(Nc2ncc(C(F)(F)F)c(NCc3nccnc3N(C)S(C)(=O)=O)n2)cc1 [defactinib]
Outline: as §1

[7] = compound: CNc1nc(-c2ccc3c(N)n[nH]c3c2)cc(N2C[C@@H](C(=O)NC3CCCCC3)CC[C@H]2C)n1
Outline: as §1

encorafenib = compound: COC(=O)N[C@@H](C)CNc1nccc(-c2cn(C(C)C)nc2-c2cc(Cl)cc(NS(C)(=O)=O)c2F)n1 [encorafenib]
Outline: as §1

[8] = compound: COC(=O)[C@H](CCSC)NC(=O)C1=C(C=C(C=C1)NC[C@H](CS)N)C2=CC=CC=C2
Outline: as §1

alisertib = compound: COc1cc(Nc2ncc3c(n2)-c2ccc(Cl)cc2C(c2c(F)cccc2OC)=NC3)ccc1C(=O)O [alisertib]
Outline: as §1

[9] = compound: COc1cc2nc(-c3cc(F)ccc3O)nc(N[C@@H]3CNC[C@H]3C(C)(C)O)c2cc1OC
Outline: as §1

gefitinib = compound: COc1cc2ncnc(Nc3ccc(F)c(Cl)c3)c2cc1OCCCN1CCOCC1 [gefitinib]
Outline: as §1

Sequence of UniProt Q8TBN0 (Q8TBN0 whole entry, looked up): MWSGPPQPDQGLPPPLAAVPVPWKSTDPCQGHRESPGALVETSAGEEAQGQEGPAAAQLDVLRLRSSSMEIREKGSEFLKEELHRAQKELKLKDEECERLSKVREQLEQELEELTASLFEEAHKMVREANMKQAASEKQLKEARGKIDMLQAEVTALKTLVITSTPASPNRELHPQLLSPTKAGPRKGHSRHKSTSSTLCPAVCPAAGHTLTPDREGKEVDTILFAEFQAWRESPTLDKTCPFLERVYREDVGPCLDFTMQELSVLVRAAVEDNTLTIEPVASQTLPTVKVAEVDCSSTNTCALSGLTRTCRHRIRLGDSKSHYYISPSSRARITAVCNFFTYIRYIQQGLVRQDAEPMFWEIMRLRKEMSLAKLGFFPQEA
Sequence of UniProt O75880 (O75880 whole entry, looked up): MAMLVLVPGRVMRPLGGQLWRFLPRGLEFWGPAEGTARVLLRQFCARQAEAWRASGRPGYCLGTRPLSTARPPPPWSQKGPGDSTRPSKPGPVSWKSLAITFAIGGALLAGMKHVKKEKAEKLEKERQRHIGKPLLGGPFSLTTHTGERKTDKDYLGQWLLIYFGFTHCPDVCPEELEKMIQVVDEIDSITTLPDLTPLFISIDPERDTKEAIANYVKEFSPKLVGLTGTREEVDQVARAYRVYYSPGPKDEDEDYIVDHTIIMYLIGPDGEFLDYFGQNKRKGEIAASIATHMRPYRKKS
Sequence of UniProt Q14644 (Q14644 whole entry, looked up): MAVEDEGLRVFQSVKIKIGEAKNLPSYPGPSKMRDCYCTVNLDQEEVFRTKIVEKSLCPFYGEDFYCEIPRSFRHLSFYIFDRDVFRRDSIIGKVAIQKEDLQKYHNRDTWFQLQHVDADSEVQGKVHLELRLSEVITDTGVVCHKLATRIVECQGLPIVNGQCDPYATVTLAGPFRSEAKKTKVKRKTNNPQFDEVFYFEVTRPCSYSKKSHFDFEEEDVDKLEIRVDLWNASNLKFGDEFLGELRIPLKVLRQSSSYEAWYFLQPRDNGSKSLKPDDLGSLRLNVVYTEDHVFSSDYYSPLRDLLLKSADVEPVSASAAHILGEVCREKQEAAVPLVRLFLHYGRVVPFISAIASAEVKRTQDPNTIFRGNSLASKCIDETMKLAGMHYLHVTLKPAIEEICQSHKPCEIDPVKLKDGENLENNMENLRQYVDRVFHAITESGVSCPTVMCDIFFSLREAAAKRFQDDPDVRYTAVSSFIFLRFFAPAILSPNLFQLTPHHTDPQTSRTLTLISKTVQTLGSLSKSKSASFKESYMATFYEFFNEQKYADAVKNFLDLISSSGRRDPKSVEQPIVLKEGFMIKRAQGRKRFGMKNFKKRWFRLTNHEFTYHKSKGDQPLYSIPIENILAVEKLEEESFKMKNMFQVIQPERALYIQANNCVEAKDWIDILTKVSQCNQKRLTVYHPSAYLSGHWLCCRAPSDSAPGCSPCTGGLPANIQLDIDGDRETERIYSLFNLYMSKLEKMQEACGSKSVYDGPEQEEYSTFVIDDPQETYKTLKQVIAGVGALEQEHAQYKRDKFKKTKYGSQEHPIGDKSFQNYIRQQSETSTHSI
Sequence of UniProt O43502 (O43502 whole entry, looked up): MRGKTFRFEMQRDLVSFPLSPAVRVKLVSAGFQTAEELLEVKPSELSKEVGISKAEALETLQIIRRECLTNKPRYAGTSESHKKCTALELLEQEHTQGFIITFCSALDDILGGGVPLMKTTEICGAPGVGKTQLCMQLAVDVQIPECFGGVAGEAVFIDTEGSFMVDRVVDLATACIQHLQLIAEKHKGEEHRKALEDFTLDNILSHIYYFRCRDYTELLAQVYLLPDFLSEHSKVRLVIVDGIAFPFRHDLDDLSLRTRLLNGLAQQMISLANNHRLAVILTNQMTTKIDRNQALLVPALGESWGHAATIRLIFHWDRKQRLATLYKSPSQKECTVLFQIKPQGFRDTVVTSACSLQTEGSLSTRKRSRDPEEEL
Sequence of UniProt Q9GZR2 (Q9GZR2 whole entry, looked up): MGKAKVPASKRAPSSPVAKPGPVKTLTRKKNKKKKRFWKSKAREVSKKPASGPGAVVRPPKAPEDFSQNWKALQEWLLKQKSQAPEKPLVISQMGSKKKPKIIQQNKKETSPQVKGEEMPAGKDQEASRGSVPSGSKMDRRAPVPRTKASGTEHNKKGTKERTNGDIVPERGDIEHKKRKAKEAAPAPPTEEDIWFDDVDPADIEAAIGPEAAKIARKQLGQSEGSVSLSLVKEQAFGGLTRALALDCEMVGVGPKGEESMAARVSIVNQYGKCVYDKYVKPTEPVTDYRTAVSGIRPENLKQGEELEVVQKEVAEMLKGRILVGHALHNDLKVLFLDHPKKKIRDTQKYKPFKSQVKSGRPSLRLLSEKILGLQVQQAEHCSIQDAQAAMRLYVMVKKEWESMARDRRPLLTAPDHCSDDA
Sequence of UniProt Q9H0U4 (Q9H0U4 whole entry, looked up): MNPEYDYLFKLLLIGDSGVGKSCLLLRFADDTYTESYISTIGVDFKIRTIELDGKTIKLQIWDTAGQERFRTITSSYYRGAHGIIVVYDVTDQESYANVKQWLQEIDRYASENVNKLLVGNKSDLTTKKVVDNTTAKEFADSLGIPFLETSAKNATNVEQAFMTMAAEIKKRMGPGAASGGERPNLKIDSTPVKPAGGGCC
Sequence of UniProt P31040 (P31040 whole entry, looked up): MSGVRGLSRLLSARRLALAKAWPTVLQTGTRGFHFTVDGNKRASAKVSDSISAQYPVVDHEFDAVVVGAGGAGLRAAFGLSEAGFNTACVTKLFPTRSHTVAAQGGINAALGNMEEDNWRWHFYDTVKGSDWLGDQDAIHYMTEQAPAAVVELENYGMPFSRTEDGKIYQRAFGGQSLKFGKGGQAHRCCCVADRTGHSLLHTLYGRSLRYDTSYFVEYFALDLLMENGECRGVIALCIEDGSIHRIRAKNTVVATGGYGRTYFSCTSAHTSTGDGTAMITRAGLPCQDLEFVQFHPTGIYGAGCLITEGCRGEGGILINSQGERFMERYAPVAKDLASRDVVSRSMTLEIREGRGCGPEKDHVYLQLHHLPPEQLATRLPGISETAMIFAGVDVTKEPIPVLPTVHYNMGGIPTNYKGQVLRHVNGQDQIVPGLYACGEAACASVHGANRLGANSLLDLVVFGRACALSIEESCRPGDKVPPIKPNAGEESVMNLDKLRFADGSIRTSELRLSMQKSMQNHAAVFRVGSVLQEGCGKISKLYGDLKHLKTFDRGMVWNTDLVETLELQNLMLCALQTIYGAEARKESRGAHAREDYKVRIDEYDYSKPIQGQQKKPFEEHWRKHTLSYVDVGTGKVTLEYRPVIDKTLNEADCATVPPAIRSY
Sequence of UniProt Q6UVJ0 (Q6UVJ0 whole entry, looked up): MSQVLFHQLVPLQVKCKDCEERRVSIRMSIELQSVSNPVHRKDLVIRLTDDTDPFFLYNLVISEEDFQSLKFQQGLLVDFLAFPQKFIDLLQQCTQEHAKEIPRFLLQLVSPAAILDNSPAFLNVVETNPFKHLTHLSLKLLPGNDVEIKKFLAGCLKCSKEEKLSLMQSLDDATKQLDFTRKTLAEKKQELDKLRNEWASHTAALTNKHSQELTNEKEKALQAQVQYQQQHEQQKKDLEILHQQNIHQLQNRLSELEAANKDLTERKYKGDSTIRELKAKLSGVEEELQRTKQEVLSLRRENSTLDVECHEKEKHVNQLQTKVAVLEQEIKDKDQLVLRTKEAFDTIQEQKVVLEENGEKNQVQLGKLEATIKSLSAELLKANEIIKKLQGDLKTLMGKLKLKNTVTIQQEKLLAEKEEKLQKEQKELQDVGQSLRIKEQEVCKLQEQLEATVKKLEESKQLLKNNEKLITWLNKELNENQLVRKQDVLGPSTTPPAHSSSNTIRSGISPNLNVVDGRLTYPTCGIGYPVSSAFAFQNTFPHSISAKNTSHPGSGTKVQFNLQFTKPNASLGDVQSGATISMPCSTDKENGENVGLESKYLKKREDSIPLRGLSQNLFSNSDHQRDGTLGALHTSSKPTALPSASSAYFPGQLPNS
Sequence of UniProt P35249 (P35249 whole entry, looked up): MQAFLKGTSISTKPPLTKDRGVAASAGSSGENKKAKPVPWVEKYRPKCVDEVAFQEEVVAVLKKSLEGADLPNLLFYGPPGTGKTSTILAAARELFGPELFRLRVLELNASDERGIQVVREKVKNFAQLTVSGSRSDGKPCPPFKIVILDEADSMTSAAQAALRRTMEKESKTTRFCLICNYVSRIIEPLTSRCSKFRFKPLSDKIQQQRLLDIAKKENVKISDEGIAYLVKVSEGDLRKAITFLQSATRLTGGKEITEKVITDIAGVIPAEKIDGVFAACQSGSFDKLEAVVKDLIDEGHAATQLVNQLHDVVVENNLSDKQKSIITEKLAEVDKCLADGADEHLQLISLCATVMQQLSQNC
Sequence of UniProt Q7Z6M1 (Q7Z6M1 whole entry, looked up): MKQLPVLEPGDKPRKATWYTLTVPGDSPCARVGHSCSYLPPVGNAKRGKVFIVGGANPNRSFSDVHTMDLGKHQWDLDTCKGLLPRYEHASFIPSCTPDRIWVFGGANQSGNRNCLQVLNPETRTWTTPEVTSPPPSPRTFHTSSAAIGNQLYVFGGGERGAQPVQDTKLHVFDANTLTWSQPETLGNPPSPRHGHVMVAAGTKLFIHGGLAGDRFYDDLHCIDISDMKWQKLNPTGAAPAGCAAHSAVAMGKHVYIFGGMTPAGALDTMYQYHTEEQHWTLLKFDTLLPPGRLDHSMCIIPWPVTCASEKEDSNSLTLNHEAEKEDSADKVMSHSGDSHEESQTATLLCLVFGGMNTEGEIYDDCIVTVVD

| Target | log2 fold change (vemurafenib) | log2 fold change [1] | log2 fold change (barasertib) | log2 fold change [2] | log2 fold change (volasertib) | log2 fold change [3] | log2 fold change [4] | log2 fold change [5] | log2 fold change (saracatinib) | log2 fold change (sotrastaurin) | log2 fold change (alvocidib) | log2 fold change (Tubastatin A) | log2 fold change [6] | log2 fold change (defactinib) | log2 fold change [7] | log2 fold change (encorafenib) | log2 fold change [8] | log2 fold change (alisertib) | log2 fold change [9] | log2 fold change (gefitinib) |
| --- | --- | --- | --- | --- | --- | --- | --- | --- | --- | --- | --- | --- | --- | --- | --- | --- | --- | --- | --- | --- |
| RABEPK (UniProt Q7Z6M1) | -0.024 | 0.003 | -0.066 | 0.014 | -0.006 | -0.021 | 0.015 | 0.011 | -0.02 | -0.028 | 0.03 | -0.048 | 0.004 | 0.014 | -0.025 | 0.004 | 0.032 | 0.002 | 0 | 0.01 |
| RAB3IL1 (UniProt Q8TBN0) | -0.018 | 0.017 | 0.054 | 0.022 | -0.008 | 0.054 | 0.025 | -0.016 | 0.033 | -0.024 | 0.027 | -0.021 | 0.022 | 0.007 | 0.009 | -0.006 | -0.031 | -0.013 | 0.039 | 0.014 |
| RNF213, A0A0A0MTC1 | 0.017 | 0.025 | 0.076 | -0.038 | -0.077 | 0.027 | -0.05 | -0.053 | 0.027 | 0.043 | -0.003 | -0.081 | 0.023 | -0.02 | -0.04 | 0.054 | -0.061 | 0.013 | 0.012 | -0.012 |
| SASS6 (UniProt Q6UVJ0) | 0.042 | -0.024 | -0.016 | 0.039 | -0.024 | 0.024 | 0.154 | -0.047 | 0.059 | -0.02 | 0.051 | -0.104 | 0.018 | 0.03 | -0.002 | 0.053 | 0.085 | -0.019 | 0.005 | 0.001 |
| RPS29 (UniProt P62273) | -0.005 | 0.039 | -0.034 | -0.028 | 0.078 | 0.109 | 1.01 (active) | -0.262 | -0.007 | -0.133 | 0.23 | -0.052 | -0.029 | -0.027 | 0.081 | -0.062 | 0.151 | -0.278 | 0.032 | -0.138 |
| SDHA (UniProt P31040) | 0.042 | 0.018 | -0.032 | -0.004 | 0.002 | -0.003 | -0.022 | 0.02 | -0.02 | 0.005 | -0.004 | -0.012 | 0 | -0.04 | 0.002 | -0.023 | -0.04 | -0.023 | -0.014 | -0.031 |
| RPTOR (UniProt Q8N122) | -0.028 | 0.022 | 0.052 | -0.024 | -0.046 | 0.038 | 0.018 | -0.039 | 0 | 0.046 | 0.008 | -0.11 | 0.036 | 0 | -0.048 | -0.004 | -0.007 | -0.012 | -0.005 | -0.007 |
| RAB1B (UniProt Q9H0U4) | -0.003 | 0.012 | 0.073 | 0.019 | 0.006 | -0.016 | -0.444 (active) | 0.171 | 0.021 | 0.017 | -0.146 | 0.007 | -0.016 | -0.037 | 0.01 | 0.065 | -0.058 | 0.047 | 0.003 | 0.064 |
| RFC4 (UniProt P35249) | 0.047 | 0.02 | 0.02 | -0.012 | -0.042 | 0.003 | -0.086 | 0.028 | 0.044 | 0.003 | -0.018 | -0.119 | 0.018 | 0.009 | -0.043 | 0.018 | 0.088 | 0.022 | 0.003 | -0.006 |
| REXO4 (UniProt Q9GZR2) | -0.018 | 0.007 | 0.088 | 0.013 | -0.034 | 0 | 0.452 (active) | -0.184 | -0.002 | 0.013 | 0.089 | -0.108 | 0.026 | 0.013 | 0.032 | -0.007 | 0.08 | -0.008 | 0.024 | -0.029 |
| SERPINI1 (UniProt Q99574) | 0.027 | 0.008 | -0.006 | 0.024 | -0.001 | 0.03 | 0.001 | 0.069 | 0 | 0.016 | -0.031 | 0.015 | -0.001 | 0.019 | -0.042 | 0.02 | -0.074 | -0.064 | 0.013 | 0.048 |
| RAD51C (UniProt O43502) | -0.067 | -0.01 | -0.011 | -0.017 | 0.046 | -0.038 | -0.027 | 0.027 | 0.01 | 0.027 | 0.061 | -0.081 | 0.002 | 0.035 | 0.072 | -0.058 | 0.004 | -0.005 | 0.047 | -0.016 |
| RPL37A (UniProt P61513) | 0.003 | -0.002 | -0.013 | -0.01 | -0.015 | -0.044 | 0.371 (active) | -0.158 | -0.035 | -0.138 | 0.159 | 0.024 | 0.022 | -0.045 | 0.161 | 0.004 | 0.021 | -0.006 | 0.004 | -0.064 |
| RPL8 (UniProt P62917) | -0.055 | 0.013 | -0.042 | -0.09 | -0.012 | 0.021 | 0.208 | -0.014 | -0.009 | -0.038 | 0.007 | 0.023 | 0.02 | 0.038 | 0.104 | 0.022 | -0.046 | 0.018 | -0.008 | 0.011 |
| RASA3 (UniProt Q14644) | -0.008 | 0.009 | 0.107 | -0.1 | -0.082 | -0.058 | 0.105 | 0.298 | -0.003 | 0.048 | -0.089 | -0.246 | 0 | 0.052 | -0.118 | -0.005 | 0.082 | -0.006 | 0.032 | -0.043 |
| SCO1 (UniProt O75880) | -0.027 | -0.012 | -0.008 | -0.009 | 0.025 | -0.027 | -0.01 | 0.016 | 0.006 | 0.016 | 0.002 | -0.031 | -0.051 | -0.004 | 0.053 | -0.004 | -0.57 (active) | -0.096 | 0.014 | -0.015 |
